Assay outcomes deposited in PubChem BioAssay by several laboratories.
A selection: hits, their analogues and other compounds. The true share with any hit is near 13%.
WT yeast gro inh = growth inhibition of WT yeast, mitochondrial fusion screen | mitochondrial fusion phenotypic screen, WT strain | inhibition, % at 10 µM | hit rate 2.1% among 190,000 | AID 1362; in the data active = inhibition above about 58%; tested in S. cerevisiae
CHOP inhibitor = inhibitors of CHOP induction in ER stress response; CHO-K1 CHOP-promoter luciferase, tunicamycin-induced, 15-18 h; inhibition, % at 10 µM; hit rate 3.8% among 220,000; AID 2732;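 active = compounds that reduced the stress-induced luciferase reporter signal by more than about 70% of percent inhibition, limit read from the data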
L major viab = Leishmania major promastigote growth inhibition | Leishmania major promastigotes, resazurin fluorescence viability | inhibition, % at 10 µM | hit rate 9% among 200,000; in the data active = inhibition above about 50%;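 note: promastigotes grown with compound for 44 hours at 28 °C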
RAM inhibit = blocks the yeast RAM network; inhibition, % at 50 µM; S. cerevisiae dse1pr::URA3 reporter, 5-FOA growth OD615, 2 d; analog-sensitive cbk1-as2 kinase mutant strain; hit rate 1.8% among 190,000;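 active = inhibition above a set limit, 3 SD over mean compound inhibition, cut at about 8.4% in these data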;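 note: inhibition rescues growth on 5-FOA so higher OD means more RAM inhibition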
Hits are given with their value; . = inactive; / = no result shown.

SMILES	WT yeast gro inh	CHOP inhibitor	L major viab	RAM inhibit
Cc1ccc(C(=O)Oc2cccc(NC(=O)c3ccccc3)c2)cc1C	.	.	.	10
Cc1ccc(-c2nnc(Oc3ccc(NC(=O)c4ccccc4)cc3)c3ccccc23)cc1	.	.	.	.
NC(=O)c1ccc(Cc2ncc(C(F)(F)F)cc2Cl)s1	.	.	.	.
CC(C)Nc1nc(Cl)nc(NCCOc2ccccc2)n1	.	.	.	.
Cc1ccc(S(=O)(=O)N2CCC(C(=O)N[C@@H](Cc3ccccc3)C(=O)O)CC2)cc1	.	.	54	.
O=C(c1ccccc1OCc1ccccc1Br)N1CCN(c2ncccn2)CC1	.	.	68	.
Clc1ccc(-c2nnc(COc3ncnc4ccccc34)o2)cc1	.	.	.	.
COCCn1c(=O)[nH]c(=O)c2c1nc(-c1ccc(-c3ccc(Cl)cc3[N+](=O)[O-])o1)n2Cc1ccccc1	.	.	.	.
Cc1ccc(-c2nc(CN(C)Cc3cccc4cnccc34)c(C)o2)s1	.	.	.	.
Cc1cc(NC(=O)/C(C#N)=C/c2ccc(-c3ccc(SC(F)F)cc3)o2)n(-c2ccccc2)n1	.	.	.	.
Cc1ccccc1Nc1scc(-c2ccc(Cl)cc2)[n+]1-c1ccccc1C	59	.	.	.
O=C1NC(Cc2c[nH]c3ccccc23)C(=O)N1Cc1ccc(CN2C(=O)NC(Cc3c[nH]c4ccccc34)C2=O)cc1 (stereo unspecified)	.	.	.	.
CCCCN(C)C(=O)c1oc2ccc(S(=O)(=O)N3CCCCCC3)cc2c1C	.	.	.	9.8
CCCCc1n(CC(=O)c2ccc(Cl)cc2)c2ccccc2[n+]1C	.	.	.	.
CNc1ccc(Br)cc(C(=O)/C=C/c2ccc(OC)cc2OC)c1=O	.	.	.	.
COc1ccccc1-c1nnn(C/C(N)=N/O)n1	.	.	72	.
CCC(NC(=O)N(Cc1ccccc1)Cc1ccc2c(c1)OCO2)(C(F)(F)F)C(F)(F)F	.	.	67	.
S=C1NC2(CCCCC2)Nc2ccccc21	.	.	.	.
O=c1[nH]c(CNCc2cccnc2)nc2ccccc12	.	.	.	.
COCc1cc(=O)[nH]c(/N=C(\N)Nc2cccc(C)c2)n1	.	.	.	.
CCN(CC)S(=O)(=O)c1ccc(N2CCOCC2)c(NS(=O)(=O)c2cc(C(C)(C)C)ccc2C)c1	.	.	93	.
Cc1csc(NC(=O)c2cc3c(s2)-c2ccccc2OC3)n1	.	81.0	.	.
Cn1c(/C(C#N)=C/C2CC=CCC2)nc2ccccc21 (stereo unspecified)	.	.	79	.
Clc1ccc(OCc2nnc(SCc3nnc(-c4ccccc4)o3)o2)c(Cl)c1	.	77	.	9.6
CCCCCCCn1c(=N)n(CC(O)c2ccco2)c2ccccc21 (stereo unspecified)	.	.	82	.
SMILES	WT yeast gro inh	CHOP inhibitor	L major viab	RAM inhibit
CCC(=O)Nc1cc(C(=O)OCC(=O)c2ccc(Cl)cc2Cl)ccc1C	.	.	.	.
COC(=O)c1ccc(OC)c(CSc2nnc(COc3ccc(Cl)cc3)o2)c1	.	.	.	9.7
O=C(Cn1nnc(-c2ccc(CN3CCOCC3)cc2)n1)N1CCCc2ccccc21	.	.	84	.
O=C(O)CCCNc1cc(N2CCC3(CC2)OCCO3)c2noc3c2c1C(=O)c1ccccc1-3	.	.	.	8.7
COc1cccc(NC(=O)/C=C/c2ccc([N+](=O)[O-])cc2)c1	/	.	/	/
COc1ccc(/C(C#N)=C/c2ccccn2)cc1	/	.	/	/
Oc1ccc(C(c2nnnn2C2CCCC2)N2CCc3ccccc3C2)cc1 (stereo unspecified)	.	88	.	.
O=[N+]([O-])c1ccc2ccn(C3OCC(O)C(O)C3O)c2c1 (stereo unspecified)	.	.	.	.
CCOC(=O)N/N=C/c1ccccc1OCc1ccc(Cl)cc1	.	.	.	.
O=C(Nc1ccc(NC(=O)C2CCCCC2)nc1)c1ccccn1	.	.	71	.
Cc1noc(C)c1S(=O)(=O)N(CC(=O)N1CCCCCC1)c1ccc(C(C)C)cc1	.	.	63	.
FC(F)(F)c1cccc(NC(=S)NNC(=S)NCc2ccccc2)c1	.	.	.	.
Cc1ccc(SCC(=O)Nc2ccc(N3CCN(C)CC3)c(F)c2)c(C)c1	.	.	100	.
C=C(C)C(=O)Nc1cccnc1Oc1ccc(F)cc1F	/	.	/	/
Cc1cccc(NC(=O)COC(=O)Cc2cccc(C(F)(F)F)c2)c1C	.	.	.	.
CCN(CC)S(=O)(=O)c1ccc(N2CCOCC2)c(NC(=O)CC23CC4CC(CC(Br)(C4)C2)C3)c1	.	.	51	.
COC(=O)/C(=C\c1cc(OC)c(OC)c(OC)c1)c1nc2ccccc2[nH]1	.	.	99	.
OCc1nc2ccccc2n1CC(O)COc1ccccc1 (stereo unspecified)	.	.	.	.
O=S(=O)(c1ccc(Br)cc1)n1c(Cc2ccccc2)nc2ccccc21	.	.	.	.
c1ccc2c(NCCCN3CCOCC3)c3ccccc3nc2c1	.	.	100.2	.
CCOC(=O)/C(=C/c1ccc(Cl)cc1)NC(=O)c1ccco1	.	.	.	.
Cn1cc(/C=C(\C#N)C(=O)Nc2ncc(Cc3cccc(Cl)c3)s2)c2ccccc21	.	.	91	.
O=C(N1CCN(c2ccccn2)CC1)N1c2ccccc2Sc2ccccc21	72	/	.	.
CCOc1cc(CNC2CCCC2)c(Cl)cc1OCC(=O)Nc1ccccc1	.	.	89	.
COc1ccc(C(=O)NC(Nc2ccccc2)C(Cl)(Cl)Cl)cc1 (stereo unspecified)	.	.	99	.
SMILES	WT yeast gro inh	CHOP inhibitor	L major viab	RAM inhibit
S=C(NCCCN1CCOCC1)N1CCN(c2nc(-c3ccc(Cl)cc3)cs2)CC1	88.7	87.6	75.6	.
O=C(CCN1C(=O)C2C3C=CC(C3)C2C1=O)N1CCN(c2cccc(Cl)c2)CC1 (stereo unspecified)	.	.	56	.
COc1cc(/C=C/C(=O)OCC(=O)NC(=O)NC(C)C)ccc1OCC#N	.	.	.	.
CN(C)CCNC(=S)Nc1ccccc1Cl	.	.	.	.
O=C1N(Cc2cccnc2)C[C@@H]2C[C@@H](c3cccc(OC4CCCC4)c3)N3CCC[C@@]123	.	.	.	.
CCNc1nc(NCC)nc(N(n2cnnc2)S(=O)(=O)c2ccc(C)cc2)n1	.	.	.	.
CCOC(=O)c1cnc2c(OC)cccc2c1NCc1cccnc1	.	.	.	.
O=C(c1ccc(Cl)cc1)c1cnc(-c2ccccc2)s1	.	.	.	.
CCN1CCN(c2cc(C)c3cc(NC(=O)c4cncc(Br)c4)ccc3n2)CC1	.	.	100	.
Cc1ccc(NC(=O)CN(C)C(=O)c2ccc(S(=O)(=O)N(C)c3ccccc3)cc2)cc1	.	.	.	.
COC(=O)c1ccc(/C=C(\C#N)c2nc3ccccc3s2)cc1	84	.	.	.
